Test results reported in ChEMBL document CHEMBL1157539, “Thousands of chemical starting points for antimalarial lead identification” (Nature, 2010).

These compounds were tested on Plasmodium falciparum (assay: GSK_TCMDC: Inhibition of Plasmodium falciparum 3D7 in whole red blood cells, using parasite LDH activity as an index of growth. Test compounds present at 2uM).
Assay type: functional
In the case of COc1ccc(Cl)cc1N1CCN(CCCNC(=O)c2ccc(-c3nc4cc(Cl)c(F)cc4[nH]3)cc2)CC1, the Inhibition is reported as 100%. Compound Cc1cc(Nc2ccc(C)c(Cl)c2)n2nc(C(F)(F)F)nc2n1 has an Inhibition of 98%. C=C(NC(=O)c1cc(C)cc(C)c1)C(=O)OC was tested, and the Inhibition was 95%. With Cc1noc(C)c1-c1cccc(CNCc2ccc(-c3ccc(-c4nc5cc(C(F)(F)F)ccc5[nH]4)cc3)cc2)c1.O=C(O)C(F)(F)F the Inhibition was 100%. For COC(=O)c1cccc(CNCc2ccc(-c3ccc(-c4nc5cc(C(F)(F)F)ccc5[nH]4)cc3)cc2)c1.O=C(O)C(F)(F)F, the Inhibition was 100%. Compound O=C(NC1CCCC1)c1cc2c(=O)n3ccccc3nc2[nH]/c1=N/CCc1ccccc1 has an Inhibition of 100%. Compound O=C(N[C@H](CC1CCCCC1)C(=O)NC1CCCc2ccccc21)c1ccc(O)c(-c2cccc([N+](=O)[O-])c2)c1 (stereo not given in full) has an Inhibition of 99%. For CCN(CC)CCNC(=O)/C(=C/C=C/c1cc2cc(Cl)c(Cl)cc2[nH]1)OC, the Inhibition was 88%. O=C(O)C(F)(F)F.OC1CCCN(Cc2ccc(-c3ccc(-c4nc5ccccc5[nH]4)cc3)cc2)C1 (stereo not given) gave an Inhibition of 100%. Work on O=C(Nc1ccc(SC(F)(F)F)cc1)Nc1ccc(Cl)c(Cl)c1 yielded an Inhibition of 98%. For Cc1cccc2nc(-c3ccc(-c4ccc(NC(=O)C5CCN(C)CC5)cc4)cc3)[nH]c12, the Inhibition was 100%. In the case of Cc1cc(C(=O)NC2CCN(Cc3ccccc3)CC2)ccc1-c1nc2cc(Cl)c(Cl)cc2[nH]1, the Inhibition is reported as 96%. In the case of Cc1cc(OCCCNc2nc(NCCc3ccc(O)cc3)nc(N3CCNCC3)n2)c(Cl)c(C)c1Cl.O=C(O)C(F)(F)F, the Inhibition is reported as 99%. For COc1cc2nc(N3CCC(CNC(=O)c4ccc(-c5ccc(C(=O)N(C)C)cc5OCCO)cc4)CC3)nc(N)c2cc1OC, the Inhibition was 100%. CCCCOC(=O)[C@H](CCC)NC(=O)c1ccc(NS(=O)(=O)c2ccc3nc(N)[nH]c(=O)c3c2)cc1 was tested, and the Inhibition was 99%. COc1ccc(NC(=O)[C@H](Cc2ccccc2)Nc2cc(C)nc(NCCc3ccccc3OC)n2)cc1.O=C(O)C(F)(F)F was tested, and the Inhibition was 100%. Work on Cc1ccccc1C1CCN(c2ccc(NC(=O)c3ccc(Cl)nc3)cc2)CC1.O=C(O)C(F)(F)F yielded an Inhibition of 92%. Br.CCCc1cc(OCCCOc2ccccc2)ccc1OCCCON1C(=N)N=C(N)NC1(C)C gave an Inhibition of 94%. COc1ccc2nc(SC(C)C(=O)c3c[nH]c4ccccc34)[nH]c2c1 (stereo not given) showed an Inhibition of 100%. In the case of Cc1ccc(C)c(C2CCN(CCCCNC(=O)c3ccc(NC(=O)c4ccc(Cl)cc4)cc3)CC2)c1, the Inhibition is reported as 94%. Compound Cc1cccc2nc(-c3ccc(-c4ccc(CNC(C)C)cc4)cc3)[nH]c12.O=C(O)C(F)(F)F has an Inhibition of 99%. C=CCc1ccc(C[C@H](NC(=O)OC(C)(C)C)C(=O)OC)cc1 showed an Inhibition of 98%. Work on O=C(Nc1ccccc1)N(Cc1cccc(-c2ccc(CNCCc3ccccc3)cc2)c1)C1CCN(Cc2ccccc2)CC1.O=C(O)C(F)(F)F yielded an Inhibition of 100%. CCN(CC)C(C)(C)CN(Cc1ccc(-c2ccc(C(F)(F)F)cc2)cc1)C(=O)Cn1c(CCc2cccc(F)c2F)nc(=O)c2ccccc21.O=C(O)C(O)C(O)C(=O)O showed an Inhibition of 91%. Work on CN1CCC(C(=O)Nc2cccc(-c3ccc(-c4nc5cc(F)ccc5[nH]4)cc3)c2)CC1 yielded an Inhibition of 100%. In the case of COc1cc(NC(=O)/C=C/c2cc3ccccc3n2C)ccc1OCCN(C(C)C)C(C)C.Cl, the Inhibition is reported as 99%. In the case of Cc1ccc(C)c(NC(=O)Nc2ccc(Nc3nc(C)cc(N4CCOCC4)n3)cc2)c1, the Inhibition is reported as 98%. COc1cc(C(=O)N2CCOC(CCN3CCC[C@H]3C(=O)Nc3ccccc3)(c3ccc(Cl)c(Cl)c3)C2)cc(OC)c1OC (stereo not given in full) gave an Inhibition of 98%. Compound COc1ccc2nc3cc(Cl)ccc3c(NCCCCN)c2c1.Cl has an Inhibition of 100%. Work on CC(C)(C)NC(=O)c1ccc(Oc2ccc(OC(F)(F)F)cc2)c(NC(=O)C(C)(C)C)c1 yielded an Inhibition of 89%. Compound CCCCN(CCCC)CCCCNc1c2ccc(Cl)cc2nc2ccc(OC)cc12.Cl has an Inhibition of 100%. COc1ccc(-c2nc(NC(=O)CS(=O)(=O)c3ccc(F)cc3)sc2C)cc1 showed an Inhibition of 100%. In the case of CCOc1ccc(-c2n[nH]c(C(F)(F)F)c2-c2ccccc2OC)c(O)c1, the Inhibition is reported as 86%. For CCN1CCc2c1cc(C(=O)N[C@@H](Cc1ccccc1)[C@H](O)CNC(C)(C)c1cccc(C(F)(F)F)c1)cc2N1CCCCS1(=O)=O, the Inhibition was 100%. Cc1cccc2nc(C(=O)Nc3nc(CN4CCC(C)CC4)cs3)cn12 showed an Inhibition of 94%. In the case of COc1ccc2nccc(N3CCC(CCNCc4ccc5c(n4)NC(=O)CS5)CC3)c2c1.Cl, the Inhibition is reported as 100%. CCCCNC(=O)[C@@H]1CCCN1C(=O)c1ccc(O)c(-c2ccc(Cl)c(Cl)c2)c1 gave an Inhibition of 98%. O=C(Nc1ccc(Cn2nc(Cl)c(N3CCCNCC3)cc2=O)cc1)Nc1ccc(-c2ccccc2)cc1.O=C(O)C(F)(F)F showed an Inhibition of 87%. Cc1noc(C)c1CN1Cc2ccccc2OC2(CCN(Cc3c[nH]c4cnccc34)CC2)C1.O=C(O)C(F)(F)F showed an Inhibition of 89%. O=C(O)C(F)(F)F.O=S(=O)(c1ccccc1)n1ccc2cc(Nc3ncnc4cc(C#C[C@H]5CCCN5)sc34)ccc21 gave an Inhibition of 85%.
